The record followed here is PubChem BioAssay (NCI).

Compounds without any hit were thinned out: in the full panel of roughly 83,000, 20% have a hit.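 Each cell line was grown in a 96-well plate and treated with one concentration of compound for 48 hours. Values below 10 were considered active.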 Unmarked numbers belong to inactive results. Activity calls are given as the source filed them.

Among the test systems are T-47D breast; BT-549 breast; MDA-MB-435 melanoma; SW-620 colon; MCF7 breast; HCT-116 colon; HCC-2998 colon; KM12 colon.
Common to all, as to test: NCI-60 one-dose screen, 48 h (100 = growth as untreated, 0 = no growth, -100 = all killed)
What all share (details): 10 µM unless noted

`O[C@H]1CO[C@H]2[C@@H]1OC[C@@H]2Oc1ccc(Nc2ccnc(Nc3ccc(O[C@H]4CO[C@H]5[C@@H]4OC[C@@H]5O)c(Cl)c3)n2)cc1Cl`: the growth was 2.36% (active) in the assay with T-47D breast; 22.1% in the assay with BT-549 breast; 22.7% in the assay with MDA-MB-435 melanoma; 19.5% in the assay on SW-620 colon; 14.6% with MCF7 breast; 9.14% (active) in the assay with HCT-116 colon. For the same molecule, the growth with HCC-2998 colon was 17.1%; with KM12 colon, 6.62% (active).
`C=CC(=O)N[C@@H](Cc1ccc(-c2cc(Cl)cc(Cl)c2)cc1)[C@@H](O)[C@H](O)C(=O)O`: the growth is 96.1% with T-47D breast; 91.9% in the assay with BT-549 breast; 102% with MDA-MB-435 melanoma; 101% in the assay on SW-620 colon; 93.5% in the assay on MCF7 breast; 91.5% in the assay on HCT-116 colon. Further, the growth in the assay on HCC-2998 colon was 87.3%; with KM12 colon it was 102%.
As to `CCOC(=O)c1sc(-c2ccc(OS(=O)(=O)c3ccc(C(C)(C)C)cc3)c(C=O)c2)nc1C`, the growth in the assay on T-47D breast was 31.2%; in the assay with BT-549 breast, 53.6%; with MDA-MB-435 melanoma, 57.2%; with SW-620 colon, 19.9%; in the assay on MCF7 breast it was 33.9%; with HCT-116 colon, 15.2%. Also, the figures for the growth in the assay with HCC-2998 colon and in the assay on KM12 colon were 52.4% and 17.9%, respectively.
For the molecule `O=[N+]([O-])c1ccc2[nH]cc(-c3c4ccsc4cc4[nH]c5ccc([N+](=O)[O-])cc5c34)c2c1`, the growth is 7.11% (active) in the assay on T-47D breast; 24.7% with BT-549 breast; -27.6% (active) in the assay on MDA-MB-435 melanoma; 25% with SW-620 colon; 9.14% (active) in the assay with MCF7 breast; 2.78% (active) in the assay with HCT-116 colon. For the same molecule, the growth in the assay on HCC-2998 colon was 7.3% (active); in the assay on KM12 colon, 3.79% (active).
In the case of `Cc1ccc(O)c(C(=O)c2ccccc2Cl)c1`, the growth with T-47D breast was 108%; in the assay on BT-549 breast, 93.8%; with MDA-MB-435 melanoma, 93.2%; in the assay with SW-620 colon it was 98.4%; in the assay with MCF7 breast, 101%; in the assay on HCT-116 colon, 99%. The growth is 56.2% with HCC-2998 colon and 116% in the assay on KM12 colon.
Turning to `C[C@@H]1C(=O)N(C[C@@H](Cc2ccccc2)NC(=O)OCc2ccccc2)[C@]1(Cc1ccccc1)C(=O)OCc1ccccc1`, the growth was 22.3% with T-47D breast; 61.3% with BT-549 breast; 48.3% in the assay with MDA-MB-435 melanoma; 40.9% in the assay on SW-620 colon; 27% with MCF7 breast; 34.4% in the assay with HCT-116 colon. The values for the growth in the assay on HCC-2998 colon and in the assay with KM12 colon were 72.8% and 26%, respectively.
Take `Cc1[nH]c(-c2nc3ccccc3[nH]2)c(C)c1C(=O)N1CCc2sccc2C1`: the growth with T-47D breast is 72.9%; in the assay with BT-549 breast it was 94.1%; in the assay on MDA-MB-435 melanoma, 94.9%; with SW-620 colon it was 89%; in the assay on MCF7 breast, 90.2%; in the assay with HCT-116 colon, 92.6%. The growth was 110% in the assay on HCC-2998 colon and 97.6% with KM12 colon.
`Cc1ccc(/C=C(\C#N)n2nnc3cc(Cl)c(Cl)cc32)cc1`: the growth with T-47D breast is 15.1%; in the assay on BT-549 breast, 7.89% (active); in the assay on MDA-MB-435 melanoma, -46.7% (active); in the assay with SW-620 colon it was 16.3%; in the assay on MCF7 breast, 6.58% (active); in the assay on HCT-116 colon, 8.31% (active). Further, the growth is 13.6% in the assay on HCC-2998 colon and 0.682% (active) in the assay on KM12 colon.
With `O=C1Nc2ccccc2SC1C1SC(=S)N(Cc2ccccc2)C1=O` (stereo not drawn), the growth in the assay on T-47D breast was 24.1%; with BT-549 breast, 42.4%; with MDA-MB-435 melanoma, 0.237% (active); in the assay with SW-620 colon, 20.9%; with MCF7 breast it was 17.8%; in the assay with HCT-116 colon, 42.8%. Besides, the results for the growth in the assay on HCC-2998 colon and in the assay on KM12 colon were 136% and -48.5% (active), respectively.
As to `O=C1NCC(=O)N(Cc2ccco2)[C@H]1Cc1ccccc1`, the growth with T-47D breast is 88%; with BT-549 breast, 95.5%; in the assay with MDA-MB-435 melanoma, 104%; in the assay on SW-620 colon it was 107%; in the assay on MCF7 breast, 91.5%; in the assay on HCT-116 colon it was 95.9%. Further, the growth was 109% in the assay on HCC-2998 colon and 103% in the assay on KM12 colon.
In the case of `COc1ccc(-c2nnc(-c3ccc4c(c3)nc(-c3ccccc3)n4C3CCCCC3)o2)cc1`, the growth is 4.1% (active) in the assay with T-47D breast; 30.9% in the assay with BT-549 breast; 59.6% with MDA-MB-435 melanoma; 71.3% with SW-620 colon; 33.2% in the assay on MCF7 breast; 34.7% in the assay on HCT-116 colon. Moreover, the growth in the assay with HCC-2998 colon is 81.5%; in the assay on KM12 colon it was 39.9%.
As to `C=C1C(=O)O[C@H]2[C@H]1CC/C(COC(=O)/C=C\C(=O)NCc1ccc(Cn3c(=O)sn(-c4ccc(OC)cc4)c3=O)cc1)=C\CC[C@@]1(C)O[C@@H]21`, the growth is -51.6% (active) with T-47D breast; -51.8% (active) in the assay on BT-549 breast; -65.8% (active) in the assay with MDA-MB-435 melanoma; -53.6% (active) in the assay with SW-620 colon; -51.4% (active) in the assay on MCF7 breast; -65.5% (active) with HCT-116 colon. Also, the results for the growth with HCC-2998 colon and in the assay on KM12 colon were -75.7% (active) and -64.5% (active), respectively.
Regarding `COC(=O)CCCNC(=O)C(=O)c1c(O)c(O)c(C(C)C)c2cc(C)c(-c3c(C)cc4c(C(C)C)c(O)c(O)c(C(=O)C(=O)NCCCC(=O)OC)c4c3O)c(O)c12`, the growth in the assay with T-47D breast is 4.43% (active); with BT-549 breast, 8.07% (active); in the assay on MDA-MB-435 melanoma, 13%; in the assay on SW-620 colon, 19.2%; with MCF7 breast, 10.9%; in the assay with HCT-116 colon, -30.9% (active). The growth in the assay on HCC-2998 colon was 29.5%; in the assay with KM12 colon, 8.55% (active).
Turning to `COc1ccccc1C(=O)NC(=S)Nc1ccc(-c2nc3ccccc3[nH]2)cc1`, the growth with T-47D breast is 80.3%; in the assay with BT-549 breast, 32.3%; in the assay on MDA-MB-435 melanoma, 50.3%; in the assay on SW-620 colon, 43.5%; in the assay with MCF7 breast, 21.3%; in the assay on HCT-116 colon it was 13.8%. For the same molecule, the growth is 85.9% with HCC-2998 colon and 53.2% with KM12 colon.
For the molecule `COC(=O)Nc1nc2ccc(C(=O)C3CC3)cc2[nH]1`, the growth in the assay on T-47D breast was 57.1%; with BT-549 breast it was 74.9%; with MDA-MB-435 melanoma it was -63.7% (active); in the assay with SW-620 colon it was 20.6%; in the assay on MCF7 breast it was 4.01% (active); with HCT-116 colon it was 9.29% (active). Also, the growth in the assay on HCC-2998 colon is -12.7% (active); in the assay on KM12 colon it was -0.0812% (active).
Regarding `O=[N+]([O-])c1ccc(-c2cc3c(Nc4ccc(Cl)c(C(F)(F)F)c4)ncnc3s2)cc1`, the growth with T-47D breast is -6.08% (active); in the assay on BT-549 breast, 8.01% (active); in the assay with MDA-MB-435 melanoma, 5.4% (active); with SW-620 colon, 16.8%; in the assay on MCF7 breast, 3.55% (active); in the assay on HCT-116 colon it was 6.29% (active). Besides, the growth in the assay with HCC-2998 colon is 19.2%; in the assay on KM12 colon, 10.9%.
